Bead autofluor – compound fluorescence in toxin protease inhibitor counterscreen; compound autofluorescence counterscreen, microsphere flow cytometry; hits give high values; fluorescence intensity (concentration not given with the values); actives 3.1% (n = 360,000); AID 624483; in the data active = fluorescence intensity above about 16000; inconclusive = no clear call, values can overlap the other calls
BH1578 lux ind – quorum light induction in luxS cqsA deficient V. cholerae. V. cholerae BH1578 lux reporter, luminescence, 6 h. activation, % at 18.7 µM. actives 0.16% (n = 350,000); in the data active = activation mostly above about 9.7%, no sharp cut-off; inconclusive = no clear call, values can overlap the other calls; inactive = mostly below about 3.7%
BoNT-A LC inh2 – inhibitors of Botulinum neurotoxin A light chain protease. multiplex microsphere protease substrate cleavage, flow cytometry. inhibition, % at 10 µM. actives 0.17% (n = 360,000)
Anthrax LF inh2 – anthrax lethal factor protease inhibition. multiplex microsphere protease cleavage assay, LF. actives 0.12% (n = 360,000). P15917. AID 588501. inhibition, % at 10 µM
BoNT F protease – blocks Botulinum neurotoxin F light chain protease; actives 0.22% (n = 360,000); Multiplex microsphere protease cleavage assay, flow cytometry; inhibition, % at 10 µM; AID 588497; in the data active = inhibition above about 35%, passing the limit was not always enough; inconclusive = no clear call, values can overlap the other calls
MazEF act – MazEF (E. coli) toxin RNase activation; P0AE70; FAM/BHQ RNA-DNA oligo cleavage fluorescence, 5 h; activation, % at 20 µM; actives 0.32% (n = 350,000); in the data active = activation above about 50%
Target sequence (P0AE70 whole entry, looked up): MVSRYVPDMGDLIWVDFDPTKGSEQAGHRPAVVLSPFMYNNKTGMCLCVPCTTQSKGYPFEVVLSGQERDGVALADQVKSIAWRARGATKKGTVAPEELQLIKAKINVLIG
Each line names hits and unclear results; the compound was inactive in the other large screens. Rows were chosen to be rich in hits. Some 3.9% of all compounds tested hit in one or more screens of this group. Cut-off read from the data, not from the text of the source, unless noted: active = inhibition above about 30%; inconclusive = no clear call, values can overlap the other calls; inactive = below that.

CCOC(=O)Cn1c(=O)oc2cc(S(=O)(=O)N(C)Cc3ccccc3)ccc21	none
Cc1ccnc(SCC(=O)N2CCN(c3ccccc3)CC2)n1	Bead autofluor 21477
Cn1c(SCc2nc3ccccc3[nH]2)nnc1-c1cccnc1	Bead autofluor 20145, BoNT-A LC inh2 inconclusive
Cn1c(=O)n(CC(=O)NCc2cccnc2)c2ccccc21	Bead autofluor 24061
O=C(c1ccc(Cl)cc1)c1cnc(Nc2ccccc2Cl)s1	Bead autofluor 20938, BoNT-A LC inh2 inconclusive
Cc1cccc(NC(=O)NCC(F)(F)F)n1	Bead autofluor 19660, BoNT-A LC inh2 inconclusive
CC(/C=N/NC(=O)c1cc(-c2cccnc2)nc2c1c(C)nn2-c1ccccc1)=C\c1ccccc1	none
CCSc1ncc(Cl)c(C(=O)Nc2ccccc2C)n1	none
Cc1nn(C(C)C(=O)NCc2ccco2)c(=O)c2nn(-c3ccccc3)c(C)c12 (centres undefined)	none
C/C(N)=C(/C#N)C(=O)CSc1nnnn1-c1ccc(C)cc1C	Bead autofluor 19626
Cc1ccc(NC(=O)CSc2nccn2Cc2ccccc2)cc1C	none
O=C1C2C3C=CC(C3)C2C(=O)N1c1n[nH]c(-c2cccnc2)n1 (centres undefined)	none
COc1ccccc1NS(=O)(=O)c1cc([N+](=O)[O-])ccc1N/N=C/c1c(C)[nH]c2ccccc12	Bead autofluor 16725
O=c1[nH]c2cc3c(cc2cc1C(c1nnnn1C1CCCCC1)N1CCSCC1)OCCO3 (centres undefined)	Bead autofluor 22680
O=C1CCC[C@@H]2C=C[C@H](c3ccc(Br)cc3)[C@H]3CCN1[C@@H]32	none (no result: BH1578 lux ind, MazEF act)
CCN(CC)c1ccc(C=Nc2ccc(C#N)cc2)c(O)c1	none
CCOc1ccccc1-c1nc(-c2ccc(NC(=O)Cc3ccccc3OC)cc2)no1	none
CCOc1ccc(NS(=O)(=O)c2cc(C(=O)NCCN3CCOCC3)ccc2C)cc1	none
Cc1cc(C(=O)N/N=C/c2cccn2C)no1	none
COc1cccc(CN2CC(C(=O)NCCc3nccs3)CCC2=O)c1 (centres undefined)	none
CC(=O)OCC(C)n1[nH]c2ccccc2c1=O (centres undefined)	none (no result: BH1578 lux ind, MazEF act)
O=S(=O)(c1ccc(Cl)cc1Br)N1CCCCC1	Bead autofluor 20568
Cc1cc(NCCCN2CCOCC2)n2nc(C)c(-c3ccccc3)c2n1	none
Cc1ccccc1NC(=O)C1CC(Cl)=CCC1C(=O)O (centres undefined)	Bead autofluor 21780
O=c1[nH]c(=O)n(Cc2ccco2)c(O)c1C=NCc1ccc2c(c1)OCO2	Bead autofluor 22050
COC(=O)c1cc(-c2ccccc2)sc1NC(=O)CN1C(=O)c2ccccc2C1=O	Bead autofluor 23511, BoNT-A LC inh2 inconclusive
Cc1cccc(N2CCN(C(=O)c3ccc(CS(=O)(=O)c4ccccc4C)o3)CC2C)c1 (centres undefined)	Bead autofluor 21673, BoNT-A LC inh2 inconclusive
CS(=O)(=O)N1CCN(c2ccccc2NC(=O)c2ccc(-c3ccc(Br)cc3)o2)CC1	Bead autofluor 16514
CC(Sc1ccccc1)C(=O)N1CCN(S(=O)(=O)c2ccccc2C(F)(F)F)CC1 (centres undefined)	none
Cc1cccc(N=c2c([N+](=O)[O-])nn(-c3ccc(Cl)cc3)n2O)c1	none
O=C(O)C1C(c2ccccc2)C(C(=O)OCc2ccco2)C1c1ccccc1 (centres undefined)	Bead autofluor 23151
COc1ccc(NC(=O)c2sc3nc(Cc4ccccc4)cc(C(F)(F)F)c3c2N)cc1OC	none
O=C(OCCN1C(=O)c2ccccc2C1=O)C1CCN(S(=O)(=O)c2cccs2)CC1	Bead autofluor 22995, BoNT-A LC inh2 inconclusive
O=C(NCc1ccccc1)C1c2ccccc2OCC(=O)N1CCc1c[nH]c2ccccc12 (centres undefined)	none (no result: BH1578 lux ind, MazEF act)
COC(=O)c1ccccc1NC(=O)C1CC(c2ccc(F)cc2)=NO1 (centres undefined)	Bead autofluor 16511
Nc1c(C(=O)Nc2ccc(S(=O)(=O)N3CCCC3)cc2)sc2nc3cc4c(cc3cc12)CCC4	MazEF act 57
Cc1cc(/C=C2\C(=O)NC(=O)N(Cc3ccccc3)C2=O)c(C)n1C1CC1	MazEF act 725
C=CCN(C(=O)Nc1ccc(Cl)cc1)C1CC(=O)N(c2ccc(OC)cc2)C1=O (centres undefined)	none
O=[N+]([O-])c1cc(Cl)cc(/C=N\Nc2ccccn2)c1O	BH1578 lux ind 25.0
Cc1cccc(C(=O)Nc2ccc3c(c2)ncn3C)c1	none
O/N=C/c1cccn1-c1ccc(O)cc1	Bead autofluor 23862
CC(C)C(=O)Nc1cccc(C(=O)Nc2ccccc2C(=O)O)c1	Bead autofluor 20875
C=CCn1c(SCc2ccccc2C#N)nnc1-c1ccccc1O	Bead autofluor 21434
Cc1cc(C)n2nc(SCC(=O)N3CCC(C)CC3)nc2n1	none
COc1ccccc1S(=O)(=O)Cc1ccc(C(=O)N2CCN(c3ccccc3)CC2)o1	Bead autofluor 21717
CCCCOc1ccc(N(CC(=O)NCc2ccccc2)C(=O)c2csnn2)cc1	none
CCOc1ccc(-c2cc(C(=O)N3CCCC3)c3ccccc3n2)cc1	none
COc1ccc(N(CC(O)CN2C(=O)NC(C)(C)C2=O)S(=O)(=O)c2ccc(C)cc2)cc1 (centres undefined)	Bead autofluor 23111
Cc1ccc(C)n1-c1ccc(N2CCOCC2)nc1	Bead autofluor 22547
Cc1cc2c(cc1C)[n+](C)cn2CC(O)COCc1ccccc1 (centres undefined)	Bead autofluor 22173
Cc1nnc(NC(=O)c2sc3nc(-c4cccs4)cc(C(F)(F)F)c3c2N)s1	none
O=C1CCCc2c1nn(-c1ccccc1)[n+]2[O-]	Bead autofluor 18962
COC(=O)c1sc2ccccc2c1N	none
Cc1cccc(-n2c(CCn3nc(C)c([N+](=O)[O-])c3C)n[nH]c2=S)c1	Bead autofluor 16467
CCNc1c2c3c(cccc3n(C)c1=O)C(=O)c1ccccc1-2	none (no result: Bead autofluor, BH1578 lux ind, BoNT-A LC inh2, Anthrax LF inh2, BoNT F protease)
Cc1ccc(S(=O)(=O)c2c(N)n(CCC(C)C)c3nc4ccccc4nc23)cc1	Bead autofluor 22605
O=C(Nc1ccc2c(c1)OCO2)C1(S(=O)(=O)c2ccc(Cl)cc2)CC1	Bead autofluor 24545
CC1Cc2ccccc2N1C(=O)CN1CCCCC1 (centres undefined)	none
N=c1c(S(=O)(=O)c2ccc(Cl)cc2)cc2c(=O)n3ccccc3nc2n1Cc1cccnc1	MazEF act 81
CCCNC(=O)CN1C(=O)c2ccccc2Sc2ncccc21	Anthrax LF inh2 30
COc1ccc(-c2nn3c(-c4ccco4)nnc3s2)cc1OC	none
CCOC(=O)C(=O)c1c(-c2ccc(C)cc2)nc2ccccn12	none
CCCNC(=O)N(C)C[C@H]1Oc2ncc(Br)cc2C(=O)N([C@H](C)CO)C[C@H]1C	none
S=C(SSC(=S)N1CCOCC1)N1CCOCC1	none (no result: BH1578 lux ind, MazEF act)
c1ccc(N=NC2=NN(c3ccccc3)CS2)cc1	none
CCN(CC)CCN1C(=O)C(=O)/C(=C(/O)c2c(C)[nH]c(C(=O)OC)c2C)C1c1cccc(OC)c1 (centres undefined)	Bead autofluor 18213
CC(=O)OCc1c(C(F)(F)F)nn(C)c1Oc1ccccc1	Bead autofluor 17428
Nc1nnnn1CC(=O)OCc1cccc(Br)c1	Bead autofluor 23207, BoNT-A LC inh2 inconclusive

High-throughput results as filed in PubChem.
